In PubChem BioAssay (Tox21):
Unmarked numbers belong to inactive results. Results filed as inconclusive are left out. Entries that show only a call come without a potency. Calls of active or inactive are those of the source. Unless noted, calls come from the whole dose curve.

Assays:
[1] = qHTS assay to identify small molecule antagonists of the estrogen receptor beta (ER-beta) signaling pathway - cell viability counter screen (AID 1259382; active = well fitted curve in the direction sought with a large enough effect in the repeat runs; an effect the other way counts as inactive or inconclusive;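 note: HEK293T cells carrying ER-beta-UAS-bla reporter stimulated with estradiol; series mostly up to about 92 µM; nearly all actives have a fitted effect of over 55% in size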)
How it was run: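 Luminescent ATP read-out (CellTiter-Glo, 30 min, RT) taken in the same wells as the bla reporter assay. HEK293T ER-beta-UAS-bla cells in 2% charcoal-stripped FBS were exposed to compounds with 1nM E2 for 16 hr at 37C.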

[2] = molecular target: Estrogen receptor (Homo sapiens) (UniProt P03372); experiment: qHTS assay to identify small molecule agonists of the estrogen receptor alpha (ER-alpha) signaling pathway in the presence of an antagonist (AID 1259383); note: top concentration of the series differs between compounds; nearly all actives have a fitted effect of over 15% in size
How it was run: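 Luciferase luminescence (ONE-Glo, 30min at room temperature) measured in VM7Luc4E2 cells after 22hr compound exposure at 15 concentrations, with 10.0nM ICI-182,780 final present; cells express endogenous ER-alpha and carry four EREs upstream of luciferase.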

[3] = qHTS assay to identify small molecule agonists of the estrogen receptor alpha (ER-alpha) signaling pathway in the presence of an antagonist - cell viability counter screen (AID 1259386; active = well fitted curve in the direction sought with a large enough effect in the repeat runs; an effect the other way counts as inactive or inconclusive;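 note: series mostly up to about 92 µM; cells exposed to compounds for 22 h at 37 °C before the viability read; nearly all actives have a fitted effect of over 30% in size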)
How it was run: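 Read-out: CellTiter-Fluor fluorescence after 1hr reagent incubation, measured in the same wells as the luciferase readout. VM7Luc4E2 cells were exposed to 15 compound concentrations with 10.0nM ICI-182,780 for 22hr at 37C.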

[4] = molecular target: Progesterone receptor (Homo sapiens) (UniProt P06401); experiment: qHTS assay to identify small molecule agonists of the progesterone receptor (PR) signaling pathway (AID 1346784); note: nearly all actives have a fitted effect of over 30% in size
How it was run: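 Fluorescence from LiveBLAzer B/G FRET substrate cleavage (2 hr, RT) reported PR activation in PR-UAS-bla HEK 293T cells treated 16 hr at 37C/5% CO2 with compounds; medium contained 2% charcoal-stripped FBS.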

[5] = qHTS assay to identify small molecule antagonists of the progesterone receptor (PR) signaling pathway - cell viability counter screen (AID 1346798; active = well fitted curve in the direction sought with a large enough effect in the repeat runs; an effect the other way counts as inactive or inconclusive; note: series mostly up to about 92 µM; nearly all actives have a fitted effect of over 50% in size)
How it was run: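 CellTiter-Glo luminescence; PR-UAS-bla HEK293T, 3,000 cells/well; compound + R5020, 16 hr, 37C/5% CO2; 30 min RT before read.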

[6] = qHTS assay to identify small molecule agonists of the progesterone receptor (PR) signaling pathway - cell viability counter screen (AID 1346799); note: nearly all actives have a fitted effect of over 45% in size
How it was run: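 In parallel with the beta-lactamase readout, cytotoxicity toward PR-UAS-bla HEK293T cells was measured by CellTiter-Glo luminescence following 16 hr compound incubation in 2% charcoal-stripped FBS medium.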

[7] = qHTS assay to identify small molecule agonists or antagonists of the thyroid stimulating hormone receptor (TSHR) signaling pathway - wild type cell line counter screen (AID 1259384)
How it was run: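 Wild-type HEK293 cells were plated 18 h at 37 C/5% CO2, pin-dosed with compound plus Ro20-1724 medium, held 30 min at room temperature, then given cAMP-d2 and anti-cAMP-cryptate; fluorescence was read after 1 h. Fifteen concentrations, triplicate.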

[8] = molecular target: Thyrotropin receptor (Homo sapiens) (UniProt P16473); experiment: qHTS assay to identify small molecule antagonists of the thyroid stimulating hormone receptor (TSHR) signaling pathway (AID 1259385); note: nearly all actives have a fitted effect of over 20% in size
How it was run: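 TSHR-HEK293 cells were plated and held 18 h at 37C/5% CO2, then given compound plus Ro20-1724 and stimulated with TSH at 1.5 ng/mL final. After 30 min at room temperature, cAMP was detected with cAMP-d2/anti-cAMP-cryptate (1 h) by fluorescence.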

[9] = molecular target: Progesterone receptor (Homo sapiens) (UniProt P06401); experiment: qHTS assay to identify small molecule antagonists of the progesterone receptor (PR) signaling pathway (AID 1346795; active = well fitted inhibition curve with a large enough effect in the signal ratio in the repeat runs, not every such curve was filed as active; the % refers to the signal ratio; note: potency is the fitted concentration of half-maximal effect)
How it was run: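 Fluorescence intensity measured 2 hr after adding beta-lactamase FRET substrate to PR-UAS-bla HEK293T cells that had been co-treated 16 hr with compound and 1 nM R5020 (final concentration) in 2% charcoal-stripped FBS.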

Sequence of Estrogen receptor (Homo sapiens) (P03372 whole entry, looked up): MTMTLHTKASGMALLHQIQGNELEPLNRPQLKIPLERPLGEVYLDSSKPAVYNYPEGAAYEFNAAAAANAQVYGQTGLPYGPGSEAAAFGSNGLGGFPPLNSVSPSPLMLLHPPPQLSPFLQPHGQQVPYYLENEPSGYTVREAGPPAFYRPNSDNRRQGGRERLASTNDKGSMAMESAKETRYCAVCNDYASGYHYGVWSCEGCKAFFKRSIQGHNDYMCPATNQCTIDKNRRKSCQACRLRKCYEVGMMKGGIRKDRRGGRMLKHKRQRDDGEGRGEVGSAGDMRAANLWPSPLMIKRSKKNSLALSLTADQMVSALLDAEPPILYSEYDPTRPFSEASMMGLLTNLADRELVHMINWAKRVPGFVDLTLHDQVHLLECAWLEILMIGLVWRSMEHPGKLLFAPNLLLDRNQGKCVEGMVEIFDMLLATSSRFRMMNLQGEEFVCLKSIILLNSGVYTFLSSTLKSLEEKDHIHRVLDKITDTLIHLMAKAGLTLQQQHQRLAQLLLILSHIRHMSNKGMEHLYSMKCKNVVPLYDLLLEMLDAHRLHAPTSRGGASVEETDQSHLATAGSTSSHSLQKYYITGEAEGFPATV
Sequence of Progesterone receptor (Homo sapiens) (P06401 whole entry, looked up): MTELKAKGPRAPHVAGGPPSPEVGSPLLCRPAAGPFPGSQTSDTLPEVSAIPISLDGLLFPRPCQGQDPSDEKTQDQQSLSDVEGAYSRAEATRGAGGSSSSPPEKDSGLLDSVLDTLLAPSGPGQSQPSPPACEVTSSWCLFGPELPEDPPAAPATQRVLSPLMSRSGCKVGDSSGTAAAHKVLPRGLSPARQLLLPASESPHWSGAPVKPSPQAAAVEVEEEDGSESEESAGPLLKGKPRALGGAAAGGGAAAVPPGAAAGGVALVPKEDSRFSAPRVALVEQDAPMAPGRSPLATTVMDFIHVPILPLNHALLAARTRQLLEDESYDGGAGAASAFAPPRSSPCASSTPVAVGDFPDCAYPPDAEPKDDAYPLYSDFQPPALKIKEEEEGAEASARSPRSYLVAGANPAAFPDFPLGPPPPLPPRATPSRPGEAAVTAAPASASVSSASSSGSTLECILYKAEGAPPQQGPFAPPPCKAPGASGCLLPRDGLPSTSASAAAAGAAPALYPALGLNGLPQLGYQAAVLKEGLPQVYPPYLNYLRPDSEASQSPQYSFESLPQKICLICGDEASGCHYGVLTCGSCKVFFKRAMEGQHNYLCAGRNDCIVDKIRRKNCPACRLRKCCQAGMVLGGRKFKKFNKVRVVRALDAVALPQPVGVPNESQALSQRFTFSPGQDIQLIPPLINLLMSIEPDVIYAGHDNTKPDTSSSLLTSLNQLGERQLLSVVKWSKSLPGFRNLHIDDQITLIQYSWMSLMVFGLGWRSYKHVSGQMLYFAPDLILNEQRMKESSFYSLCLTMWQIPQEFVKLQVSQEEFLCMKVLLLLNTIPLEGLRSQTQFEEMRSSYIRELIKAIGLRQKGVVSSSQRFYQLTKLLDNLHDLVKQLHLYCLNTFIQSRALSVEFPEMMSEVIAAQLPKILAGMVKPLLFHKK
Sequence of Thyrotropin receptor (Homo sapiens) (P16473 whole entry, looked up): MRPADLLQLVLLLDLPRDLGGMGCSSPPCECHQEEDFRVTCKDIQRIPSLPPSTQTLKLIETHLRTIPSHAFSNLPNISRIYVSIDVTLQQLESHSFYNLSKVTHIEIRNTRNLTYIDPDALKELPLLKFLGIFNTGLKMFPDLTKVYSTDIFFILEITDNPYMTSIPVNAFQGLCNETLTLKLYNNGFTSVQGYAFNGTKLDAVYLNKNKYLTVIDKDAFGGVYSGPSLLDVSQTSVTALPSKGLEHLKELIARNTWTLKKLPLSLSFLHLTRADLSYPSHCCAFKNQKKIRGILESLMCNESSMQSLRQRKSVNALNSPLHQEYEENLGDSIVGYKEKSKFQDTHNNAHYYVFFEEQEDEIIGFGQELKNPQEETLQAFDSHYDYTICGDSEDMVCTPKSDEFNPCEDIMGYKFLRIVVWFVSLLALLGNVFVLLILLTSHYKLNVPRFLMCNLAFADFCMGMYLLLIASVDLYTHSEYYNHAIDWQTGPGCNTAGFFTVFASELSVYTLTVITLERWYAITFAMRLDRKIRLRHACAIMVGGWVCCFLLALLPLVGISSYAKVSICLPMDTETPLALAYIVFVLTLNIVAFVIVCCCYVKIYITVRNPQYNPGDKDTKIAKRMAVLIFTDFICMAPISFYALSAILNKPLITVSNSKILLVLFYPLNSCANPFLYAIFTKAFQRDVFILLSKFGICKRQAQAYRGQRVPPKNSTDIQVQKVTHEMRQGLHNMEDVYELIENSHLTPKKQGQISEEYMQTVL

Cc1c(C(C)C)c(=O)n(-c2ccccc2)n1C
outcome [1]: inactive
outcome [2]: inactive
Potency [3]: inactive
Potency [4]: inactive
Potency [5]: inactive
Potency [6]: inactive

C[CH2][Ge]([Cl])([CH2]C)[CH2]C
outcome [1]: inactive
outcome [7]: inactive
outcome [8]: inactive
Potency [3]: inactive
Potency [4]: inactive
Potency [9]: inactive
Potency [5]: inactive

CC(C)=CC(C)(C)C
outcome [1]: inactive
outcome [7]: inactive
outcome [8]: inactive
Potency [3]: inactive
Potency [4]: inactive
Potency [9]: inactive
Potency [6]: inactive

CN(C1CCCCC1)S(=O)(=O)c1ccccc1N
outcome [1]: inactive
outcome [7]: inactive
outcome [8]: inactive
Potency [3]: inactive
Potency [4]: inactive
Potency [9]: 17.2 µM (active)
Potency [5]: inactive
Potency [6]: inactive

C=C[C@@H](C)CCC=C(C)C
outcome [1]: inactive
outcome [7]: inactive
outcome [8]: inactive
Potency [3]: inactive
Potency [4]: inactive
Potency [9]: inactive
Potency [5]: inactive
Potency [6]: inactive

Cc1ccc(S(=O)(=O)NC(=O)NC2CCCCCCC2)cc1
outcome [1]: inactive
outcome [7]: inactive
outcome [8]: inactive
Potency [3]: inactive
Potency [4]: inactive
Potency [9]: inactive
Potency [5]: inactive
Potency [6]: inactive

CO[Si](CCCCl)(OC)OC
outcome [1]: inactive
outcome [2]: inactive
Potency [3]: inactive
Potency [9]: inactive

Cc1cc(O)c2c(c1)C(=O)c1cccc(O)c1C2=O
outcome [1]: inactive
outcome [2]: inactive
Potency [4]: inactive
Potency [5]: inactive
Potency [6]: inactive

O=C(O)Cc1cccc(-c2cc(CCCCCCc3ccc(O[C@H]4O[C@H](CO)[C@@H](O)[C@H](O)[C@@H]4O)c(-c4cccc(CC(=O)O)c4)c3)ccc2O[C@H]2O[C@H](CO)[C@@H](O)[C@H](O)[C@@H]2O)c1
activity change, negative = cytotoxicity [1]: 7.67% [at 0.349 µM]
cAMP activity change [7]: -6.17% [at 0.349 µM]
activity change, negative = inhibition [8]: -1.92% [at 0.349 µM]
activity change, negative = cytotoxicity [3]: 4.6% [at 0.349 µM]
activation [4]: 1.15% [at 0.349 µM]
activity change, negative = inhibition [9]: 0.629% [at 0.348 µM]

CC(C)COC(=O)CC(C(=O)OCC(C)C)S(=O)(=O)O (stereo not given)
outcome [1]: inactive
outcome [2]: inactive
Potency [3]: inactive
Potency [4]: inactive
Potency [9]: inactive
Potency [5]: inactive
Potency [6]: inactive

O=C1NC2NC(=O)NC2N1 (stereo not given)
outcome [1]: inactive
outcome [7]: inactive
outcome [8]: inactive
Potency [3]: inactive
Potency [4]: inactive
Potency [9]: inactive
Potency [5]: inactive
Potency [6]: inactive

O=S1(=O)CCCC1
outcome [1]: inactive
outcome [2]: inactive
Potency [3]: inactive
Potency [4]: inactive
Potency [5]: inactive
Potency [6]: inactive
